Assay results as given in PubChem BioAssay (NCATS).
Inconclusive results are not listed. Unmarked numbers belong to inactive results. The source made the active and inactive calls. Calls come from the whole dose curve; as a rule, active = well fitted cell-killing curve with a large enough effect; inconclusive = small, poorly fitted or top-dose-only effect; inactive = no such curve, though single readings can be large or run the other way. Starred links: 1 amine or outer side, 2 acyl side, 3 side chain; linkers in the order of their positions; H or OH if unused. Positions of bridges follow the written chain, without caps; N, C: chain ends. Non-standard residues stand in square brackets, D forms with d. Residues, ends and D or L forms follow the SMILES beside them. Chains are numbered I, II in the order given. *: point of attachment. Actinocin(9to1) = Cc1c2oc3c(C)ccc(C(=O)[*:1])c3nc-2c(C(=O)[*:2])c(N)c1=O; NMeV = CN[CH](C(=O)O)C(C)C; Nva = CCC[C@H](N)C(=O)O; Cbz = O=C(OCc1ccccc1)*; Sar = CNCC(=O)O

assay: qHTS of pediatric cancer cell lines to identify multiple opportunities for drug repurposing: Confirmatory screen for DAOY cells (AID 1347114); settings: DAOY medulloblastoma cells viability, cytotoxicity qHTS; series mostly up to 45.9 µM; activity change, negative = cytotoxic: at the top concentration; note: nearly all actives have a fitted effect of over 65% in size
Excerpt: Drug repurposing or repositioning has been offered as a strategy for drug development in oncology programs. This approach has special potential for childhood cancers and other rare or orphan diseases, where the expected return on new drug development has been a disincentive to pharmaceuticals.
In this project we exploit the poly-pharmacology of drugs to discover new indications via phenotypic screening of a panel of 19 well-characterized cell lines derived from solid tumors seen in children and adolescents. The goal is to identify approved drugs with previously unrecognized anticancer properties that has the potential to reveal new mechanisms and biological processes involved in carcinogenesis or drug resistance. We employed a titration-based paradigm (quantitative high-throughput screening or qHTS), where all compounds were tested at multiple concentrations for their effect on cell viability. Concentration-response curves (CRCs) were derived directly from the primary screen, and both potency and efficacy values were used to identify compounds with robust bioactivity profiles. We screened the NIH Chemical Genomics Center (NCGC) Pharmaceutical Collection (NPC) and Mechanism Interrogation Plate (MIPE) small molecule collections of approved and investigational compounds against these cell lines; and measured metabolically active cells after 48 hours of compound treatment as a proxy for cell viability.
Assay Submitter: Nathalia J. Martinez, National Center for Advancing Translational Sciences, National Institutes of Health, Rockville, MD, USA; email: natalia.martinez@nih.gov
[1] Shen, M et al. Quantitative high-throughput phenotypic screening of pediatric cancer cell lines identifies multiple opportunities for drug repurposing. Oncotarget 2017 Dec 19;9(4):4758-4772. PMID 29435139.
The cells were obtained from University of North Carolina (UNC), Pediatric Preclinical Testing Program (PPT), and Coriell Institute (CI).
qHTS cell viability assay:
Cells were assayed in growth media at a density of 500-1,000 cells/well. Five microliters of cells were dispensed into 1,536-well, white, solid-bottom, TC-treated plates (Greiner Bio One) using a multidrop dispenser and incubated at 37 degrees C, 5% CO2, under a humidified atmosphere for 5 hours. Twenty-three nanoliters of compounds and controls (neutral control DMSO or positive control bortezomib at final concentration of 2.3 µM) were subsequently transferred by Kalypsys pintool. For primary screens, the MIPE collection was tested at 11-point dilutions (final concentrations range from 0.78 nM to 46 µM) and the NPC collection at 8-point dilutions (final concentrations range from 0.59 nM to 46 µM). Compounds tested in follow-up screens were assayed at 11-point dilutions. Cells were incubated for 48 hours, followed by addition of 3 uL of CellTiter-Glo (Promega). After a 15 min incubation at room temperature, samples were analyzed for luminescence intensity using a ViewLux High-throughput CCD imager equipped with clear filters.
% is set by controls: 0 for no effect and ±100 for the full control effect; potency is the fitted concentration of half-maximal effect.

Structure (SMILES) | Potency | activity change, negative = cytotoxic
Cc1c2oc3c(C)ccc(C(=O)NC4C(=O)NC(C(C)C)C(=O)N5CCCC5C(=O)N(C)CC(=O)N(C)C(C(C)C)C(=O)OC4C)c3nc-2c(C(=O)NC2C(=O)NC(C(C)C)C(=O)N3CCCC3C(=O)N(C)CC(=O)N(C)C(C(C)C)C(=O)OC2C)c(N)c1=O (stereo not given) (I: TVP[Sar][NMeV] / II: TVP[Sar][NMeV]; ester I:1-I:C, II:1-II:C; linker I:N-II:N via Actinocin(9to1); configuration not given here) | 36.9 nM (active) | –
CC(C=CC(=O)NO)=C[C@@H](C)C(=O)c1ccc(N(C)C)cc1 | 2330 nM (active) | –
CCOC(=O)[C@@H](N)Cc1ccc(-c2cc(O[C@H](c3ccc(Cl)cc3-n3ccc(C)n3)C(F)(F)F)nc(N)n2)cc1 | – | 1.21%
COc1cc(O)c2c(c1)C1OC1C[C@H](O)[C@H](O)C(=O)C=CC[C@H](C)OC2=O (stereo not given in full) | 16500 nM (active) | –
CC[C@]12C=CCN3CC[C@@]4(c5cc([C@@]6(C(=O)OC)C[C@H]7C[C@@H](C(C)(F)F)CN(Cc8c6[nH]c6ccccc86)C7)c(OC)cc5N(C)[C@H]4[C@@](O)(C(=O)OC)[C@H]1OC(C)=O)[C@@H]32 | – | 12%
CC(=O)SCC(Cc1ccccc1)C(=O)NCC(=O)OCc1ccccc1 (stereo not given) | – | 10.5%
C=CC(=O)Nc1ccc2ncnc(Nc3ccc(OCc4cccc(F)c4)c(Cl)c3)c2c1 | 7370 nM (active) | –
O=C(C=CC#Cc1cccc(NS(=O)(=O)c2ccccc2)c1)NO | 7370 nM (active) | –
N#CNC(=NCCCCCCOc1ccc(Cl)cc1)Nc1ccncc1 | 165 nM (active) | –
CCc1cnn2c(NCc3ccc[n+]([O-])c3)cc(N3CCCC[C@@H]3CCO)nc12 | – | -7.18%
Cn1cnc(=N)c2[nH]cnc21 | – | -5.82%
CC(C)C[C@H](NC(=O)[C@@H](NC(=O)c1cccc(-c2ccccc2)n1)[C@@H](C)O)B(O)O | 36.9 nM (active) | –
CC(C)C[C@H](NC(=O)CNC(=O)c1cc(Cl)ccc1Cl)B1OC(=O)CC(CC(=O)O)(C(=O)O)O1 (stereo not given in full) | 165 nM (active) | –
CC(C)C[C@@H](C=O)NC(=O)[C@H](CC(C)C)NC(=O)[C@H](CC(C)C)NC(=O)OCc1ccccc1 (Cbz-Leu-Leu-Leu-aldehyde) | 737 nM (active) | –
N#Cc1c(C2CCNCC2)cc(-c2c(O)cccc2OCC2CC2)nc1N | 16500 nM (active) | –
Cc1cc(Nc2ncc3c(n2)N(C)C(=O)N(c2cc(NC(=O)c4cccc(C(F)(F)F)c4)ccc2C)C3)n(C)n1 | 14700 nM (active) | –
CC(=O)[C@]1(O)Cc2c(O)c3c(c(O)c2[C@@H](O[C@H]2C[C@H](N)[C@@H](O)[C@H](C)O2)C1)C(=O)c1ccccc1C3=O | 2080 nM (active) | –
CCC(C(=O)O)C1CCC(C)C(C(C)C(O)C(C)C(=O)C(CC)C2OC3(C=CC(O)[C@@]4(CC[C@](C)(C5CC[C@@](O)(CC)C(C)O5)O4)O3)C(C)CC2C)O1 (stereo not given in full) | 3290 nM (active) | –
O=C(C=Cc1ccc(CN(CCO)CCc2c[nH]c3ccccc23)cc1)NO | 261 nM (active) | –
COC1=C2C[C@@H](C)C[C@H](OC)[C@@H](O)[C@@H](C)C=C(C)[C@H](OC(N)=O)[C@@H](OC)C=CC=C(C)C(=O)NC(=CC1=O)C2=O | 5850 nM (active) | –

Structure (SMILES) | Potency | activity change, negative = cytotoxic
Cc1ccc([N+](=O)[O-])cc1S(=O)(=O)N(C)N=Cc1cnc2ccc(Br)cn12 | 329 nM (active) | –
Cc1cnc(Nc2ccc(N3CCN(C)CC3)cc2)nc1Nc1cccc(S(=O)(=O)NC(C)(C)C)c1 | 18500 nM (active) | –
COC(=O)C=CC(=O)OC | – | -5.18%
CC(C)(N)c1ccc(-c2nc3ccccc3nc2-c2ccccc2)cc1 | – | -87%
O=C(O)C[C@H](O)C[C@H](O)C=Cc1c(C2CC2)nc2ccccc2c1-c1ccc(F)cc1 | 1470 nM (active) | –
Nc1nc2c(c(=O)[nH]1)N(C=O)[C@H](CNc1ccc(C(=O)N[C@@H](CCC(=O)O)C(=O)O)cc1)CN2 | – | -4.42%
Oc1ccc(-c2ccc(-c3cc(Nc4cccc(CNC5CC5)c4)n[nH]3)cc2)c(O)c1 | 6570 nM (active) | –
CNC(=O)c1ccc(Nc2cc(Nc3ccccc3S(=O)(=O)C(C)C)c3cc[nH]c3n2)nc1 | 5850 nM (active) | –
O=C1NCCc2[nH]c(-c3ccncc3)cc21 | 4140 nM (active) | –
CC(C(C)N1CC(=O)NC(=O)C1)N1CC(=O)NC(=O)C1 (stereo not given) | – | -18.4%
CN[C@H]1[C@@H](O)[C@@H]2O[C@@H]3O[C@H](C)CC(=O)[C@]3(O)O[C@@H]2[C@@H](NC)[C@H]1O | – | 20.9%
CCC[C@@H](C=O)NC(=O)[C@H](CC(C)C)NC(=O)[C@H](CC(C)C)NC(=O)OCc1ccccc1 (Cbz-Leu-Leu-[Nva]-aldehyde) | 1170 nM (active) | –
COc1cc(OC)c(C=CS(=O)(=O)Cc2ccc(OC)c(NCC(=O)O)c2)c(OC)c1 | 165 nM (active) | –
CC1(C)O[C@@H]2C[C@H]3[C@@H]4CCC5=CC(=O)C=C[C@]5(C)[C@@H]4[C@@H](O)C[C@]3(C)[C@]2(C(=O)CO)O1 | – | 21.8%
Cc1ncc(-c2ccnc(Nc3ccc(S(C)(=O)=O)cc3)n2)n1C(C)C | 13100 nM (active) | –
COc1cccc2c1C(=O)c1c(O)c3c(c(O)c1C2=O)C[C@@](O)(C(C)=O)C[C@H]3O[C@H]1C[C@H](N)[C@H](O)[C@H](C)O1 | 3690 nM (active) | –
COc1cccc2c1C(=O)c1c(O)c3c(c(O)c1C2=O)C[C@@](O)(C(=O)CO)C[C@@H]3O[C@H]1C[C@H](N)[C@@H](O)[C@H](C)O1 | 1470 nM (active) | –
COC[C@H](NC(=O)c1cnc(C)s1)C(=O)N[C@@H](COC)C(=O)N[C@@H](Cc1ccccc1)C(=O)[C@@]1(C)CO1 | 104 nM (active) | –
O=C(NC1CC1)c1cccc(-c2ccc3c(NC(=O)C4CC4)n[nH]c3c2)c1 | 9270 nM (active) | –
Cc1nc(NC(=O)N2CCC[C@@H]2C(N)=O)sc1-c1ccnc(C(C)(C)C(F)(F)F)c1 | – | -23.1%
